# Target: Glucose transporter (Leishmania mexicana) (UniProt O61059)
# Test: ST_JUDE_LEISH: Cytotoxicity at 2uM final concentration against transgenic Leishmania Mexicana promastigotes LmGT2 that are glucose transport deficient and complemented with the L. Mexicana glucose transporter 2. Activity is measured by DNA content using SYBR green in vitro
# Type: functional
row,SMILES,inhibition [%]
1,O=S(=O)(c1cc2ccccc2s1)N(CCC(O)(C(F)(F)F)C(F)(F)F)Cc1cccc(O)c1,1.75
2,O=C(NCCN1CCOCC1)c1csc(C2CCCN(C(=O)c3ccc(O)c(-c4cc(Cl)cc(Cl)c4)c3)C2)n1 (stereo unspecified),1.85
3,O=C(NCCCCN1CCC(c2ccc3c(c2OCCN2CCCC2)CCCC3)CC1)c1ccc(-c2ccc(C(F)(F)F)cc2)cc1,4
4,O=C(Nc1ccc2c(c1)CCN2C1CCN(Cc2cccc3cc[nH]c23)C1)c1ccco1 (stereo unspecified),1.83
5,O=C(Nc1cccc(-c2ccc(-c3nc4ccccc4[nH]3)cc2)c1)c1ccncc1,2.5
6,COc1ccc2nc(C)cc(N/N=C/c3ccccc3[N+](=O)[O-])c2c1,-0.41
7,O=C(NCCNc1ccnc(Nc2ccc(F)cc2)n1)c1cc2ccccc2s1,0.69
8,Cc1cc(=NN=Cc2ccccc2)c2cc(C(F)(F)F)ccc2[nH]1,6.17
9,Nc1nc(-c2ccc3c(Nc4ccc(F)c(Cl)c4)ccnc3c2)cs1,3.86
10,Clc1ccc(Nc2nc3ccc(Cl)cc3nc2Nc2ccc(Cl)cc2)cc1,7.3
11,CCCc1cc(Cc2cnc(N)nc2N)cc2c1OC(C)(C)C2,2.58
12,CN1CCN(c2ccnc3cc4c(cc23)N(Cc2ccccc2)CC4)CC1,0.13
13,c1ccc(-c2nc(NC3CCCCC3)cc(C3CC3)n2)nc1,1.62
14,CCOc1ccc(NC(=O)c2cccc(CN3CCCN(Cc4cccc(O)c4)CC3)c2)cc1,0.81
15,Cc1c(C(C)(C)C)ccc2nc(N)nc(N)c12,56.6
16,CN1CCCC(COc2cc3c(cc2Br)CCN3C(=O)Nc2ccc(-c3ccncc3)c(Cl)c2)C1 (stereo unspecified),3.35
